# Rows were chosen to be rich in hits. Some 3.4% of all compounds tested hit in one or more screens of this group.
# SMARCA2 activ – activators of SMARCA2 function. AID 652017. MG213 cells, MMTV-luciferase reporter, dexamethasone, overnight. 370,000 tested, 1% active. activation, % at 9.1 µM; in the data active = activation above about 7.8%;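 note: 0% = vehicle wells and 100% = reference activator wells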
# GalR3 antagonist – human GalR3 antagonism; O60755; HEK293 GalR3-CNG cAMP membrane potential fluorescence; galR3 body fused to GalR1 C-terminus; inhibition, % at 3 µM; 360,000 tested, 0.44% active; AID 651719;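 active = inhibition above the screen-wide average plus 3 SD, cut at about 13% in these data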;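 note: forskolin and galanin both at EC90 stimulate the cells; cAMP rise reported by CNG channel membrane potential dye signal; 0% = forskolin plus galanin with DMSO and 100% = forskolin alone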
# Target sequence (O60755 1-299 limits assumed): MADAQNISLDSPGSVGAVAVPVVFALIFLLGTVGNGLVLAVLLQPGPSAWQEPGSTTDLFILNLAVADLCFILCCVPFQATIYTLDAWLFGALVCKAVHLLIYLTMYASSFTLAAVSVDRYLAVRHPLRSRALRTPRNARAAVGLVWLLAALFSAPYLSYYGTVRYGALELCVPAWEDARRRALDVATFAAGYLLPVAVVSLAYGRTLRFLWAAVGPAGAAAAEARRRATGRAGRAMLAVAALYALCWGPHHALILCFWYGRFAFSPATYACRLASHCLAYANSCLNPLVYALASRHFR
# NR2F2 inh – inhibitors of human COUP-TFII (NR2F2) | P24468 | HEK293T NGFI-A luciferase reporter, luminescence | inhibition, % at 8.6 µM | 370,000 tested, 0.7% active | AID 686940;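 active = inhibition above a per-plate cutoff, mean inhibition of test wells between control levels plus 3 SD, cut at about 38% in these data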;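 note: cells cotransfected with COUP-TFII expression vector driving the NGFI-A reporter; 0% = median of COUP-TF2 test wells and 100% = reporter-only cells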
# Target sequence (P24468 whole entry, looked up): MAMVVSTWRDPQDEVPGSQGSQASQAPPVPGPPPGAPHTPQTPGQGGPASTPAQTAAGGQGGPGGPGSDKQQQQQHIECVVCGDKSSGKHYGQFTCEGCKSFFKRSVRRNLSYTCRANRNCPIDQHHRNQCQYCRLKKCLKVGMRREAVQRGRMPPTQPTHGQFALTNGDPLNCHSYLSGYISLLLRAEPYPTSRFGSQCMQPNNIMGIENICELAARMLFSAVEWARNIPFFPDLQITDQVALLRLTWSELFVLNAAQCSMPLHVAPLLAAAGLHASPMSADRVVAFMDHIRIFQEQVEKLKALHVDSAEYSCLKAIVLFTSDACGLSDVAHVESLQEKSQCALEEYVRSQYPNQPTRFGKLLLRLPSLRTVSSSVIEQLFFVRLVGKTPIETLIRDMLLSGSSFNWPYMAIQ
# Gli-Sufu block – antagonists of Gli-Sufu signaling. inhibition, % at 5 µM. 340,000 tested, 0.74% active. Sufu-KO-LIGHT fibroblasts, Gli luciferase reporter luminescence. AID 588413;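 active = inhibition above about 55%, limit read from the data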;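 note: 0% = DMSO-treated cells and 100% = wells with medium but no cells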
# H9c2 protect – protects H9c2 cardiomyocytes from peroxide injury. 360,000 tested, 0.63% active. protection from H2O2 cell death, % at 20 µM. H2O2 injury protection, ATPLite, 2 h;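 active = compounds giving at least 50% protection of heart cells from peroxide-induced death in the single-dose screen, raw or plate-pattern-corrected value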;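 note: 0% = DMSO wells with peroxide and 100% = DMSO wells without peroxide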
# GAA850 FXN act – increases GAA850 frataxin promoter reporter activity | AID 540364 | 360,000 tested, 0.56% active | activation, % at 6 µM | HEK293 lucGAA850 FXN promoter luciferase reporter, 24 h; percent of 10 µM SAHA response;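 active = activation above the average of all compounds screened plus 3 SD, cutoff fixed separately per campaign, cut at about 7.5% in these data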;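 note: 0% = DMSO wells and 100% = 10 µM SAHA wells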
# SMARCA2 act conf – confirmation of SMARCA2 (BRM) function activators; MG213 cells, MMTV-luciferase with dexamethasone, luminescence, overnight; MG213 cells expressing E1A, Rb sequestered; DMSO wells 0%, reference activator 100%; 3,500 tested, 30% active; shares compounds with SMARCA2 activ; AID 652260; activation, % at 9.1 µM;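 active = activation above its plate's cutoff, the mean activation of tested wells plus 3 SD, cut at about 7.9% in these data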
# VP16 Luc act – activates GAL4-VP16 luciferase, flagging SMARCA2 activator hits. shares compounds with SMARCA2 activ. HEK293 GAL4-VP16 pG5luc reporter, luciferase luminescence; scaled: DMSO wells 0%, SAHA wells 100%. activation, % at 9.1 µM. 3,500 tested, 41% active. AID 686939;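 active = activation above the solvent-only control well mean plus 3 SD, averaged across control plates, cut at about 5.2% in these data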
# * hit, by the source's call; . = no result shown.
SMILES,SMARCA2 activ,GalR3 antagonist,NR2F2 inh,Gli-Sufu block,H9c2 protect,GAA850 FXN act,SMARCA2 act conf,VP16 Luc act
O=C(NNC(=O)c1ccccc1-c1ccccc1C(=O)O)c1ccccc1,-0.5,-4.2,6.8,-3.0,-2.6,1.1,.,.
C=CCNc1nc2c(c(=O)n(C)c(=O)n2C)n1CC,0.1,1.7,2.9,2.4,4.8,2.2,.,.
O=C(Nc1cccc(-c2ccc(N3CCOCC3)nn2)c1)c1ccccc1Cl,10.7*,1.4,-30.4,-73.6,-10.5,3.0,14.3*,10.2*
O=C(CCC1CCCN(C(=O)C2CCCC2)C1)NCc1ccc(F)c(F)c1 (centres undefined),-1.5,-2.9,-12.4,8.4,-2.5,-5.0,.,.
CC(=O)Nc1sc2c(c1-c1nc3ccccc3s1)CN(C(C)C)CC2,18.7*,-0.4,-33.9,-25.2,3.5,22.7*,6.9,-1.1
CS(=O)(=O)c1ccc(NC(=O)C2CCCN(C(=O)c3ccc(Cl)cc3)C2)cc1 (centres undefined),-2.9,-1.4,7.9,-8.3,6.2,-0.3,.,.
Cc1cc(N2CCN(C(c3ccccc3)c3ccccc3)CC2)n2ncnc2n1,-2.2,-3.8,-15.2,7.6,22.2,-0.9,.,.
C=CCNc1nc(C(=O)OCC(=O)NCc2ccccc2OC)cs1,-1.8,-0.2,6.0,-5.2,4.3,0.5,.,.
CC1(C(=O)NS(=O)(=O)c2ccccc2C(F)(F)F)CCN1C(=O)CCc1cccs1 (centres undefined),8.7*,-7.8,-22.9,.,-4.1,0.9,-3.3,1.5
CCC(C)NC(=O)C1(O)c2cc(Br)ccc2NC(=O)N1c1cccc(OC)c1 (centres undefined),-1.3,-7.7,-3.5,3.8,-1.5,1.9,.,.
CC(C)=CC(=O)Nc1nnc(-c2ccccc2)s1,16.3*,-7.1,-25.4,-96.9,-0.6,6.2,5.0,7.8*
OCCN(Cc1ccccn1)Cc1ccccn1,.,.,.,.,11.0,.,.,.
COc1cc(C=O)ccc1OCc1ccccc1Br,14.8*,-11.5,-30.6,-15.2,-14.5,2.7,6.7,8.0*
CC(=O)NC1=NN(C(C)=O)C(c2ccco2)S1 (centres undefined),-2.0,-2.1,-7.4,1.2,-6.8,3.7,.,.
COc1cccc(/C=N/N=C(\N)c2nonc2N)c1O,8.6*,-3.4,-29.1,-41.0,-10.6,4.0,6.6,12.2*
O=C(C1CC1)N1CCC(Oc2cccc(C(=O)N3CCCCC3CCO)c2)CC1 (centres undefined),-3.1,-1.0,-7.5,8.8,2.8,0.5,.,.
CN(C)[C@H]1CCN(c2cccc3c2S(=O)(=O)N(C2CC2)CCCO3)C1,2.1,.,-4.2,.,.,.,.,.
CCN(Cc1cnn(C)c1)C(=O)c1cc(COc2ccc(F)cc2F)on1,1.4,-4.6,-1.4,-9.0,-4.5,2.5,.,.
Cc1cccc(NC(=O)CN2C(=O)N/C(=C/c3ccc(C)o3)C2=O)c1,9.1*,-10.5,-34.7,-0.5,-5.3,-2.6,2.3,1.4
CSc1ccc(/C=N/NC(=O)c2cccc(O)c2)cc1,9.6*,-5.2,-54.7,-71.0,-36.2,1.7,5.9,13.9*
O=C(/C=C/c1ccco1)NC(=S)Nc1cccc(C(=O)O)c1,8.4*,-9.0,-17.5,2.0,0.4,3.0,6.3,1.2
CCCCCOc1ccc(C(=O)N(Cc2ccco2)C2CCS(=O)(=O)C2)cc1 (centres undefined),8.9*,-3.0,-10.6,18.2,-1.8,0.2,-3.5,0.3
Cc1cc(NC(=O)c2ccccc2[N+](=O)[O-])ccc1Br,8.2*,0.7,-35.7,-19.9,0.4,2.6,13.1*,6.3*
COc1ccc(CCNC(=O)c2coc(=O)c(Br)c2)cc1,28.5*,-10.0,-8.6,3.7,.,.,12.0*,11.2*
CC1CCc2c(sc(/N=C/c3ccco3)c2C(N)=O)C1 (centres undefined),8.8*,3.2,-14.8,3.3,-8.7,2.8,6.5,6.2*
SMILES,SMARCA2 activ,GalR3 antagonist,NR2F2 inh,Gli-Sufu block,H9c2 protect,GAA850 FXN act,SMARCA2 act conf,VP16 Luc act
CSc1ccc(CCNC(=O)CCc2nnc3ccc(N4CCC5(CC4)OCCO5)nn23)cc1,-3.4,3.6,5.4,-4.3,4.2,2.2,.,.
O=C(CN1CCCc2ccccc21)Nc1cccc(S(=O)(=O)N2CCOCC2)c1,-0.7,-0.8,0.7,2.0,-10.9,2.3,.,.
C(=C\c1nc(N2CCCC2)c2ccccc2n1)/c1ccccc1,9.0*,-6.5,1.8,-11.2,-25.2,6.1,14.9*,1.7
C[C@@H]1CN([C@@H](C)CO)S(=O)(=O)c2ccc(/C=C/c3ccccc3)cc2O[C@@H]1CN(C)Cc1ccc(C(=O)O)cc1,5.8,-6.4,18.0,.,-4.2,-7.9,.,.
COc1ccc(/C(N)=N/OC(=O)c2ccc3c(c2)OCO3)cc1OC,11.6*,-10.9,11.4,-66.1,-12.8,3.8,9.7*,16.9*
CC(C)N1CCCCC(NC(=O)c2ccc(Cl)cc2Cl)C1=O (centres undefined),-2.3,.,-11.6,.,.,.,.,.
O=S1(=O)CC(N2CCN(CCO)CC2)CN1Cc1ccc(F)cc1 (centres undefined),8.1*,-1.2,3.6,.,2.8,.,-4.2,-0.6
O=C(Nc1cccc(-c2ccc(N3CCOCC3)nn2)c1)c1ccc(Cl)cc1,2.1,-3.1,-49.8,-52.1,-4.9,2.5,.,.
O=C(COC(=O)Cn1nnc2ccccc21)NC1CCCC1,9.9*,-10.0,0.1,-8.8,12.7,0.4,0.6,0.9
CCOC(=O)C1=C(N)OC(C)=C(C#N)C1c1ccco1 (centres undefined),9.0*,-9.6,3.4,9.3,6.9,0.0,1.5,1.1
CC1CCN(S(=O)(=O)c2cn(CC(=O)Nc3ccc(C#N)cc3)cn2)CC1,-3.7,-7.0,13.7,3.5,-7.1,-0.9,.,.
Cc1cc(Cl)ccc1NC(=S)NCCN1CCOCC1,-1.1,-2.0,1.2,-4.2,9.0,1.9,.,.
Cc1ccc(OCC(=O)Nc2ccc(S(=O)(=O)N3CCCCC3)cc2)c([N+](=O)[O-])n1,-3.0,-5.7,9.2,2.9,-1.0,-1.6,.,.
O=C(O)C(C(O)c1ccc([N+](=O)[O-])cc1)[n+]1ccccc1 (centres undefined),1.1,-1.9,-27.5,-27.2,-2.2,-0.5,.,.
CN(C)CCNC(=S)Nc1ccc(-c2nc3ccccc3[nH]2)cc1,8.3*,-7.1,-26.1,-45.0,-9.3,4.0,16.3*,5.9*
O=C(NCc1cccnc1)c1cccs1,9.5*,-0.2,0.9,6.6,5.4,0.0,1.8,-0.3
CC(C)Cn1cc(C(=O)N2CCN(c3ccccn3)CC2)c2c3ccccc3n(C)c2c1=O,-1.3,-3.8,3.1,11.3,15.7,1.9,.,.
Cc1noc(C)c1COc1ccccc1C(=O)N(C)Cc1ccc(F)cc1,-0.3,-4.3,-9.0,1.8,-1.2,0.9,.,.

# Assay outcomes as filed in PubChem BioAssay.
